In PubChem BioAssay AID1159580 (chemical genetic matrix, 2015):
In all, about 5,500 compounds went through this assay and about 2,000 (36%) were called active. Roughly 18% stayed inconclusive and do not appear here. Rule as the data show it: active = normalized growth mostly below about 0.91 (no sharp cut-off); inconclusive = no clear call, values can overlap the other calls; inactive = mostly above about 0.92. This is one part of the list.

Assay: chemical genetic growth profiling, strain panel (AID 1159580);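 also: tested at 20 µM; growth read once vehicle control cultures reached saturation at 30 °C; 1 = growth at the plate median or of vehicle wells; lower values mean less growth of the strain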
Conditions: S. cerevisiae deletion strains, growth OD
[1] = locus YAL021C, strain ccr4, hits give low values
[2] = locus YAL026C, strain drs2, hits give low values
[3] = locus YAL030W, strain snc1, hits give low values
[4] = locus YBL061C, strain skt5, hits give low values
[5] = locus YBR009C, strain hhf1, hits give low values
[6] = locus YBR023C, strain chs3, hits give low values
[7] = locus YBR171W, strain sec66, hits give low values
[8] = locus YBR231C, strain swc5, hits give low values
[9] = locus YBR279W, strain paf1, hits give low values
[10] = locus YCL011C, strain gbp2, hits give low values
[11] = locus YCL016C, strain dcc1, hits give low values
[12] = locus YCL069W, strain vba3, hits give low values
[13] = locus YCR088W, strain abp1, hits give low values
[14] = locus YDL005C, strain med2, hits give low values
[15] = locus YDL040C, strain nat1, hits give low values
[16] = locus YDR001C, strain nth1, hits give low values
[17] = locus YDR069C, strain doa4, hits give low values
[18] = locus YDR137W, strain rgp1, hits give low values
[19] = locus YDR159W, strain sac3, hits give low values
[20] = locus YDR297W, strain sur2, hits give low values
[21] = locus YDR334W, strain swr1, hits give low values
[22] = locus YDR335W, strain msn5, hits give low values
[23] = locus YDR392W, strain spt3, hits give low values
[24] = locus YEL003W, strain gim4, hits give low values
[25] = locus YEL037C, strain rad23, hits give low values
[26] = locus YEL061C, strain CIN8 (second series), hits give low values
[27] = locus YER015W, strain faa2, hits give low values
[28] = locus YER016W, strain bim1, hits give low values
[29] = locus YER111C, strain swi4, hits give low values
[30] = locus YER155C, strain BEM2 (second series), hits give low values
[31] = locus YFR010W, strain ubp6, hits give low values
[32] = locus YGL167C, strain pmr1, hits give low values
[33] = locus YGL173C, strain kem1, hits give low values
[34] = locus YGL227W, strain vid30, hits give low values
[35] = locus YGL240W, strain doc1, hits give low values
[36] = locus YGL253W, strain hxk2, hits give low values
[37] = locus YHR013C, strain ard1, hits give low values
[38] = locus YHR027C, strain rpn1, hits give low values
[39] = locus YHR030C, strain SLT2, hits give low values
[40] = locus YHR079C, strain IRE1, hits give low values
[41] = locus YHR142W, strain chs7, hits give low values
[42] = locus YJL092W, strain hpr5, hits give low values
[43] = locus YJL095W, strain BCK1 (second series), hits give low values
[44] = locus YJL095W, strain BCK1, hits give low values
[45] = locus YJL115W, strain asf1, hits give low values
[46] = locus YJL129C, strain trk1, hits give low values
[47] = locus YJL154C, strain vps35, hits give low values
[48] = locus YJL164C, strain tpk1, hits give low values
[49] = locus YJL166W, strain qcr8, hits give low values
[50] = locus YJR066W, strain TOR1, hits give low values
[51] = locus YKL160W, strain elf1, hits give low values
[52] = locus YKR026C, strain gcn3, hits give low values
[53] = locus YKR091W, strain srl3, hits give low values
[54] = locus YLL001W, strain dnm1, hits give low values
[55] = locus YLL026W, hits give low values
[56] = locus YLL041C, strain sdh2, hits give low values
[57] = locus YLR113W, strain HOG1, hits give low values
[58] = locus YLR221C, strain rsa3, hits give low values
[59] = locus YLR258W, strain gsy2, hits give low values
[60] = locus YLR262C, strain YPT6 (second series), hits give low values
[61] = locus YLR320W, strain mms22, hits give low values
[62] = locus YLR342W, strain FKS1, hits give low values
[63] = locus YLR357W, strain rsc2, hits give low values
[64] = locus YLR370C, strain arc18, hits give low values
[65] = locus YLR384C, strain iki3, hits give low values
[66] = locus YML120C, strain ndi1, hits give low values
[67] = locus YMR058W, strain fet3, hits give low values
[68] = locus YMR125W, strain sto1, hits give low values
[69] = locus YMR129W, hits give low values
[70] = locus YMR205C, strain PFK2, hits give low values
[71] = locus YMR231W, strain pep5, hits give low values
[72] = locus YNL071W, strain lat1, hits give low values
[73] = locus YNL183C, strain NPR1, hits give low values
[74] = locus YNL209W, strain ssb2, hits give low values
[75] = locus YNL248C, strain rpa49, hits give low values
[76] = locus YNL322C, strain KRE1 (second series), hits give low values
[77] = locus YNR049C, strain mso1, hits give low values
[78] = locus YOR001W, strain rrp6, hits give low values
[79] = locus YOR070C, strain gyp1, hits give low values
[80] = locus YOR080W, strain dia2, hits give low values
[81] = locus YOR083W, strain WHI5, hits give low values
[82] = locus YOR106W, strain vam3, hits give low values
[83] = locus YOR231W, strain MKK1, hits give low values
[84] = locus YOR265W, strain rbl2, hits give low values
[85] = locus YOR270C, strain vph1, hits give low values
[86] = locus YOR290C, strain snf2, hits give low values
[87] = locus YPL051W, strain arl3, hits give low values
[88] = locus YPL078C, strain atp4, hits give low values
[89] = locus YPL106C, strain sse1, hits give low values
[90] = locus YPL240C, strain hsp82, hits give low values
[91] = locus YPL256C, strain CLN2, hits give low values

Measured: normalized growth

OCc1c[nH]c2ccccc12
inactive: [1] 0.949 | [2] 0.991 | [3] 0.979 | [4] 0.969 | [5] 0.926 | [6] 0.955 | [7] 0.977 | [8] 0.953 | [9] 0.956 | [11] 0.957 | locus YCL061C, strain MRC1, hits give low values 1.01 | [12] 0.976 | [13] 0.971 | [14] 0.989 | [15] 0.981 | [16] 0.99 | [17] 0.974 | [19] 0.88 | locus YDR195W, strain ref2 1 | [20] 0.956 | [21] 1 | [22] 0.984 | [23] 0.856 | [25] 0.978 | [26] 0.975 | [27] 0.943 | [28] 0.977 | [29] 0.992 | [30] 0.966 | [31] 0.984 | [32] 0.978 | [33] 0.96 | [34] 0.983 | [35] 0.911 | [36] 0.98 | [37] 0.955 | [38] 0.96 | [39] 1.02 | [40] 1.05 | [41] 0.948 | [42] 0.979 | [43] 0.944 | [44] 0.979 | [45] 0.981 | [46] 0.879 | [47] 0.987 | locus YJL187C, strain SWE1, hits give low values 0.958 | [50] 0.961 | [51] 0.907 | [52] 0.998 | [53] 0.99 | [54] 1 | [55] 0.976 | [56] 0.979 | [57] 1 | [59] 0.939 | [63] 0.977 | [64] 0.982 | [65] 0.976 | [67] 0.991 | [68] 0.974 | [69] 1 | [71] 0.968 | [73] 0.931 | [74] 0.969 | [75] 0.997 | [76] 0.996 | [77] 0.99 | [79] 0.93 | [80] 1 | [81] 0.987 | [83] 1.04 | [84] 0.972 | [85] 0.974 | [86] 0.963 | [88] 0.983 | [89] 0.952 | [91] 1.08
active: [10] 0.815 | [18] 0.741 | [24] 0.8 | [48] 0.895 | [49] 0.779 | [58] 0.862 | [60] 0.663 | [61] 0.742 | [62] 0.905 | [66] 0.902 | [70] 0.849 | [72] 0.622 | [78] 0.854 | [82] 0.702 | [87] 0.791 | [90] 0.914

c1ccc2c(Cc3c[nH]c4ccccc34)c[nH]c2c1
active: [1] 0.848 | [2] 0.263 | [3] 0.785 | [4] 0.51 | [5] 0.341 | [6] 0.523 | [7] 0.515 | [8] 0.501 | [9] 0.496 | [10] 0.319 | [11] 0.543 | [12] 0.364 | [13] 0.632 | [15] 0.784 | [16] 0.824 | [18] 0.331 | [19] 0.547 | locus YDR195W, strain ref2 1.24 [resistant] | [20] 0.704 | [21] 0.459 | [22] 0.501 | [23] 0.11 | [24] 0.282 | [25] 0.779 | [26] 0.413 | [27] 0.443 | [28] 0.681 | [29] 0.455 | [30] 0.147 | [31] 0.836 | [33] 0.765 | [34] 0.154 | [35] 0.68 | [36] 0.348 | [37] 0.617 | [38] 0.615 | [39] 0.428 | [40] 0.531 | [41] 0.202 | [42] 0.635 | [43] 0.47 | [44] 0.528 | [45] 0.811 | [46] 0.518 | [47] 0.794 | [48] 0.429 | [49] 0.356 | [50] 0.54 | [51] 0.388 | [52] 0.763 | [53] 0.802 | [54] 0.421 | [55] 0.469 | [56] 0.758 | locus YLR027C, strain aat2, hits give low values 0.446 | [57] 0.648 | [58] 0.343 | [59] 0.722 | [60] 0.348 | [61] 0.235 | [62] 0.518 | [64] 0.57 | [65] 0.829 | [66] 0.324 | [67] 0.322 | [68] 0.469 | [69] 0.647 | [70] 0.506 | [71] 0.249 | [72] 0.106 | [73] 0.593 | [74] 0.644 | [75] 0.629 | [76] 0.73 | [77] 0.674 | [78] 0.531 | [79] 0.379 | [80] 0.772 | [81] 0.419 | [82] 0.43 | [83] 0.511 | [84] 0.534 | [85] 0.338 | [86] 0.219 | [87] 0.264 | [88] 0.363 | [90] 0.63 | [91] 0.652
inactive: [14] 0.939 | [17] 1 | [32] 0.958 | [63] 0.876 | [89] 1
